Source: PubChem BioAssay
KCNQ2 block = KCNQ2 (rat) channel inhibition; 310,000 compounds, 1.1% hits; AID 2156; B-score at 10 µM; CHO-K1 KCNQ2, FluxOR thallium flux, 20 min; stronger effect = lower value;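 active means fluorescence ratio B-score at most minus 3 library SDs, with starting brightness B-score within 2 library SDs, cut at about -5.5 in these data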
Target sequence (O88943 whole entry, looked up): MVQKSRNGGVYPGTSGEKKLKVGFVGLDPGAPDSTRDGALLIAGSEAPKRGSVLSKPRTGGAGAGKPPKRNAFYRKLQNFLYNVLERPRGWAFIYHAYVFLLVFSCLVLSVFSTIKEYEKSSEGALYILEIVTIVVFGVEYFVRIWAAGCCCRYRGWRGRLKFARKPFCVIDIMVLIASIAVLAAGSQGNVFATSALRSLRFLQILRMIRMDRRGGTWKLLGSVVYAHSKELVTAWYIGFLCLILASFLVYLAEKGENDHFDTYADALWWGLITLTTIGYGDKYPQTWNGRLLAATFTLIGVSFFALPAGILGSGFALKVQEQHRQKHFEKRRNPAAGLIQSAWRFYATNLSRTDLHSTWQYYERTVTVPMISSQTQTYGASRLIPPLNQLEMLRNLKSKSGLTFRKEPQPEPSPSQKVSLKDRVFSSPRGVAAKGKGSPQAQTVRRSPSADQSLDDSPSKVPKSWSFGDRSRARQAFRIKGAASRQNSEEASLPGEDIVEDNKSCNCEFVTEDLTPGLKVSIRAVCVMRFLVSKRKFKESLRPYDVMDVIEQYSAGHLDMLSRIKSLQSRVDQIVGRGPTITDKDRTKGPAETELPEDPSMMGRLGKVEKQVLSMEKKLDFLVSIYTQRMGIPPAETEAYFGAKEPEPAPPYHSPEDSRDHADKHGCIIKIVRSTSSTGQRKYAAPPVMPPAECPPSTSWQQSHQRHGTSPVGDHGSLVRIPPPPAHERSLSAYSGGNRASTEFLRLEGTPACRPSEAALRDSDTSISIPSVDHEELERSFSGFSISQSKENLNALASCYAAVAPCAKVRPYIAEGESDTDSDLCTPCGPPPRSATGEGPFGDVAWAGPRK
KCNQ2 enhance = enhances the rat KCNQ2 potassium channel. O88943. CHO-K1 KCNQ2, FluxOR thallium flux fluorescence; stronger effect = higher value. B-score at 10 µM. 310,000 compounds, 0.54% hits. AID 2239;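 active means fluorescence ratio B-score at least 3 SD of library B-scores, with initial fluorescence B-score within 3 of them, cut at about 5.3 in these data; same plate scores as AID 2156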;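 further: B-score of peak minus minimum over baseline fluorescence ratio after K+ and Tl+ stimulus; positive B-score means potentiation of KCNQ2 with more thallium influx and brighter signal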
Kir21 confirm = confirmation of mouse Kir2.1 potassium channel inhibitors | Kir2.1-expressing cells, FluxOR thallium flux fluorescence; stronger effect = lower value | AID 2032 | shares compounds with KCNQ2 enhance | 2,300 compounds, 41% hits | Tl flux remaining, % of negative control (stronger effect = lower value), % at 10 µM;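 active means Primary-screen hit whose thallium flux fell at least 3 control SD below untreated wells in both duplicates, with normal baseline fluorescence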;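 further: 0% = blank wells without stimulus and 100% = stimulated no-compound controls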
HEK293 Tl flux = counter-screen for Kir2.1 inhibitors: effect in parental HEK293 cells; shares compounds with KCNQ2 enhance; FluxOR thallium flux fluorescence; 0% = unstimulated blank wells; FluxOR signal as % of negative control (100 = no effect), % at 10 µM; 2,300 compounds, 19% hits;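 active means dye signal at least 3 control SD above or below untreated wells in both duplicates, raw fluorescence within 3, either direction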;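 further: percent is based on the flux ratio of peak minus minimum fluorescence over baseline F0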
CHO-K1 Tl ctr = parental CHO-K1 activity in KCNQ2 potentiator counter-screen; shares compounds with KCNQ2 enhance; parental CHO-K1 cells, FluxOR thallium flux fluorescence; zero = vehicle mean+3SD, 100% = vehicle-minus-blank window; activity increase over 3SD of controls, % at 10 µM; 1,200 compounds, 43% hits;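 active means signal rise of at least 3 SD above the untreated control mean, in both duplicate wells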;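 further: counter screen of KCNQ2 potentiator hits so any rise reflects channel-independent effects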
KCNQ1 sel pot = tests whether KCNQ2 potentiators also act on human KCNQ1; shares compounds with KCNQ2 enhance; CHO KCNQ1 stable, FluxOR thallium flux fluorescence; beyond 3SD, as % of vehicle-control signal; activation over 3SD threshold, % at 10 µM; 1,200 compounds, 28% hits; AID 2283;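 active means fluorescence ratio rise of at least 3 SD of vehicle wells above their mean, in both replicate wells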;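 further: 0% = vehicle mean plus 3 SD and 100% = vehicle minus unstimulated blank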
KCNQ2 pot conf = rat KCNQ2 channel potentiator confirmation. shares compounds with KCNQ2 enhance. CHO-KCNQ2 cells, FluxOR thallium flux fluorescence. potentiation, less the hit threshold, % at 10 µM. 1,200 compounds, 68% hits. AID 2287;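 active means fluorescence ratio rising 3 SD or more over the vehicle control mean in both replicates, plus primary screen hit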;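 further: peak minus minimum thallium fluorescence divided by baseline after K/Tl stimulus; 0% = vehicle mean plus 3 SD and 100% = vehicle minus unstimulated blank difference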
Kir21 spec = mouse Kir2.1 off-target activity of KCNQ2 potentiators; shares compounds with KCNQ2 enhance; HEK293 Kir2.1, FluxOR thallium flux fluorescence; activity over 3SD threshold, % at 10 µM; 1,200 compounds, 2% hits; AID 2345;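 active means fluorescence ratio rise of at least 3 SD above the vehicle-control mean, seen in both replicates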;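 further: 0% = vehicle mean plus 3 SD and 100% = vehicle minus no-stimulus blank window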
KCNQ2 W236L MoA = KCNQ2 potentiators acting on retigabine-insensitive rat KCNQ2 W236L mutant; shares compounds with KCNQ2 enhance; 940 compounds, 10% hits; current increase over 3SD of negative controls (%), stronger effect = higher value, % at 25 µM; CHO KCNQ2-W236L, automated patch clamp current;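 active means current increase at least 3 SD of the untreated controls above them in both duplicate recordings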
* marks the source's active call; other numbers are inactive results; i = inactive; . = not tested or not shown. Shown are actives, neighbours in structure and some others; about 1.6% of the full set was active somewhere.

SMILES | KCNQ2 block | KCNQ2 enhance | Kir21 confirm | HEK293 Tl flux | others
CCN(c1ccccc1)S(=O)(=O)c1ccc(C(=O)Nc2ccncc2)cc1 | i | 8.25* | i | i | CHO-K1 Tl ctr=79.0*;KCNQ1 sel pot=-20.0;KCNQ2 pot conf=9.8*;Kir21 spec=-56.8;KCNQ2 W236L MoA=i
N#C/C=C/N1CCC(Cc2ccccc2)CC1 | i | 0.32 | . | .
Cc1ccc(C(=O)Nc2ccccc2-c2ccccc2)cc1[N+](=O)[O-] | i | . | . | .
CC(Oc1ccc(Cl)cc1Cl)C(=O)NNC(=O)C(=O)N1CCCC1 (stereo not drawn) | i | 1.41 | . | .
Clc1ccc(CO/N=C/c2c(-c3ccccc3)nc3n2CCS3)c(Cl)c1 | i | . | . | .
CC(C)OP(=O)(CCP(=O)(OC(C)C)OC(C)C)OC(C)C | i | 0.66 | . | .
O=C(Nc1cc2c3c(c1)CC(=O)N3CCC2)c1ccc(Br)o1 | i | . | . | .
O=C(COC(=O)CC(c1ccccc1)c1ccccc1)Nc1cccc(F)c1 | i | . | . | .
COc1ccc(N2C(=O)CSC23C(=O)N2CCCc4cccc3c42)cc1 (stereo not drawn) | i | 3.83 | . | .
C(=C\c1ccccc1)/CSc1nnc(-c2ccccn2)n1Cc1ccco1 | -5.78* | -5.78 | 59.5%* | i
CCOC(=O)C1=C(C)N=c2s/c(=C\c3ccc(OCC(=O)O)cc3)c(=O)n2C1c1ccccc1OC (stereo not drawn) | i | 1.09 | . | .
COc1ccc(OC)c(NC(=O)c2ccc(Cl)cc2)c1 | i | 6.52* | i | i | CHO-K1 Tl ctr=-10.2;KCNQ1 sel pot=-12.5;KCNQ2 pot conf=9.8*;Kir21 spec=-27.2;KCNQ2 W236L MoA=i
Cc1ccc2c(c1)C(c1ccncc1)=NNC(c1ccccc1)=N2 | i | . | . | .
O=[N+]([O-])c1cnc(Sc2ccncn2)s1 | i | . | . | .
OC(c1ccccc1)(c1ccccc1)c1ccn[nH]1 | i | 0.76 | . | .
CCCC(O)(c1ccc(OC)cc1)C(CN1CCOCC1)c1ccc(Cl)cc1 (stereo not drawn) | i | 5.19 | . | .
CCCCCCCCCCOC(=O)Cn1c(COc2cccc(C)c2)[n+](C)c2ccccc21 | i | 0.86 | i | i
Cc1ccc(C)c(OCC(O)CN2CCC(Cc3ccccc3)CC2)c1 (stereo not drawn) | i | . | 49.0%* | i
O=[N+]([O-])c1ccc(NCCNS(=O)(=O)c2ccccc2)c(C(F)(F)F)c1 | i | . | i | i
OC(CNCCc1ccc(Cl)cc1)COc1cc(Cl)ccc1Cl (stereo not drawn) | i | . | 24.0%* | 121.5%*
CC1CCCC(C)N1C(=O)COC(=O)Cc1ccc(Cl)cc1 (stereo not drawn) | i | . | . | .
CCCCCOC(=O)Cn1c(=O)oc2ccccc21 | i | . | . | .
NC(=O)SCC(=O)Nc1ccc(Cl)cc1 | i | 6* | i | i | CHO-K1 Tl ctr=-10.3;KCNQ1 sel pot=19.8*;KCNQ2 pot conf=19.5*;Kir21 spec=-39.9;KCNQ2 W236L MoA=i
O=C(CSc1nnc(-c2cccnc2)n1Cc1ccco1)c1ccc(Br)cc1 | i | . | 67.5%* | 72.5%*
O=[N+]([O-])c1ccc(N/N=C/c2ccccc2O)cc1 | i | 7.86* | i | 74.0%* | CHO-K1 Tl ctr=56.3*;KCNQ1 sel pot=-19.5;KCNQ2 pot conf=-23.6;Kir21 spec=-43.5
SMILES | KCNQ2 block | KCNQ2 enhance | Kir21 confirm | HEK293 Tl flux | others
CCC(C)N(C(=O)CSc1ccc(NC(C)=O)cc1)C1CCS(=O)(=O)C1 (stereo not drawn) | i | 0.55 | . | .
COc1cc2c(cc1OC)CN(C(=O)COc1ccccc1[N+](=O)[O-])CC2 | i | . | . | .
CC(NCCC(Cc1ccccc1)c1ccco1)c1ccccc1 (stereo not drawn) | i | . | 39.0%* | i
O=c1c2[nH]cnc2n(-c2cccc(Br)c2)c(=O)n1Cc1ccccc1 | i | 0.43 | . | .
CN(CCCNC(=O)Cn1cccc1C(=O)c1ccccc1)C1CCCCC1 | i | 0.81 | . | .
C=CCn1c(/N=C/c2ccc(OC)cc2)nc2ccccc21 | i | 1.38 | . | .
Cc1ccc(C(=O)NNC(=S)NC(=O)c2ccccc2)cc1 | i | 1.1 | i | i
